Screening data: PubChem, National Center for Advancing Translational Sciences (NCATS)
HEK cytotox = cytotoxic compounds in HEK 293 cells | HEK 293 viability, ATP luminescence (CellTiter-Glo), 48-72 h | Potency, µM (top dose mostly 115 µM), for inactives: top-dose activity change, negative = cytotoxicity, hits mostly inhibitors | actives 6.6% (n = 94,000); also: nearly all actives have a fitted effect of over 60% in size
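qHTS cytotoxicity; HEK 293, 250 cells/well; compound pinned; 48 or 72 hr, 37 degree Celsius, 5% CO2, 95% humidity; CellTiter-Glo, 10 min RT; luminescence (ATP).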
hNpr1 antagonist = antagonists of human natriuretic peptide receptor Npr1; actives 1.6% (n = 76,000); P16066; Potency, µM (doses to about 46.3 µM), inactives show at the top dose activity change, negative = inhibition, usual class: inhibitors; HEK293 hNpr1 GloSensor cGMP, ANP-stimulated luminescence; calls by dose curve; also: nearly all actives have a fitted effect of over 60% in size
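HEK293 cells stably expressing human Npr1 and cGMP GloSensor pGS-40F, loaded 2 h with 2% GloSensor reagent, given compound 30 min at room temperature. Luminescence read before and 20 min after 0.1 nM hNppA.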
3T3 cytotox = cytotoxic compounds in NIH 3T3 cells | NIH 3T3 viability, CellTiter-Glo ATP luminescence, 48-72 h | Potency, µM (series often up to 96.7 µM), for the others: top-dose activity change, negative = cytotoxicity, hits mostly inhibitors | actives 4.3% (n = 94,000) | AID 1345082; also: nearly all actives have a fitted effect of over 55% in size
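First NIH 3T3 cells are plated at 400 cells/well; next compound is pinned in; then plates incubate 48 or 72 hr at 37 °C; finally CellTiter-Glo is added and luminescence read after 10 min.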
Luciferase inh = inhibitors of firefly (Photinus pyralis) luciferase | AID 1347043 | purified P. pyralis luciferase, luminescence, biochemical | Potency, µM (doses to about 115 µM), hits mostly inhibitors | actives 2.5% (n = 76,000) | P08659; also: nearly all actives have a fitted effect of over 65% in size
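FLuc 10nM, D-luciferin 10uM, ATP 10uM, Mg acetate 10mM, Tris acetate pH 7.5, Tween/BSA; cpd qHTS; enzyme added last; CCD luminescence.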
GPT2 inhibitor = GPT2 alanine aminotransferase inhibition | AID 1671188 | Recombinant GPT2, coupled pyruvate oxidase/HRP Amplex Red fluorescence | Potency, µM (series often up to 57.7 µM), for the others: at the highest dose activity change, negative = inhibition, most hits filed as inhibitors | Q8TD30 | actives 0.25% (n = 100,000); also: nearly all actives have a fitted effect of over 60% in size
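Fluorescence read-out: pyruvate from GPT2 turnover coupled to pyruvate oxidase, HRP and Amplex Red (0.2mM ThPP, 0.2U/mL PO and HRP, 50uM Amplex final). Substrates 250uM a-KG, 2mM L-alanine; enzyme 10ng/uL; 30 min RT.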
Active calls of the source: *; i = inactive; ? = inconclusive; nt = no result given; [ ] = another dose, or the depositor's remark. Only some compounds are listed: those with a hit (about 10% of all), similar ones and a draw of the others. Unless noted, calls follow the shape of the dose curve; as a rule, active = well fitted curve in the direction sought with a large enough effect; inconclusive = small, poorly fitted or top-dose-only effect, or another doubt; inactive = no such curve, though single readings can be large; an effect the other way counts as inactive or inconclusive. % is scaled to controls: 0 for no effect and ±100 for the full control effect; potency is read from the fitted curve at half-maximal effect.

SMILES | HEK cytotox | hNpr1 antagonist | 3T3 cytotox | Luciferase inh | GPT2 inhibitor
Cn1cc(-c2cccc(Cl)c2)c2nc(CN3CC[S+](=O)([O-])CC3)cn2c1=O | -29.9%[172 µM] | -0.9%[70.6 µM] | ? | i | i
C#CCNC(=O)[C@@H]1Cc2cn(Cc3cc(C)on3)c3cccc(c23)[C@H](CC(C)C)N1 | ? | 7.8%[70.6 µM] | ? | i | i
Cc1nnc(-c2cc(-c3ccccc3Oc3ccccc3)ccn2)n1C | 89.1µM* | 3.9%[70.6 µM] | ? | i | -13.3%[88.5 µM]
Cc1noc(C)c1-c1cc2cc(CN(C)C)oc2c(N2CCN(c3ccccn3)CC2)n1 | 44.7µM* | -1.9%[70.6 µM] | 35.5µM* | i | -14.1%[88.5 µM]
COc1ccc(CNC(=O)C[C@@H]2c3nc(NC(=O)c4cccs4)sc3C[C@@H]3[C@](C)(CO)[C@H](O)CC[C@]32C)cc1 | ? | -2.9% | ? | i | 1.1%
O=C(N[C@H]1CO[C@H]2[C@@H]1OC[C@@H]2Nc1nccc(-c2ccc(-c3ccccc3)cc2)n1)c1ccc2c(c1)OCO2 | 0.3% | -1.5% | -6.3% | i | i
CCN1C(=O)Cc2ccccc2C1C(=O)NCc1ccc(OC(C)C)cc1 (configuration not stated) | -21.7% | -5.9% | -29.7% | i | i
COc1cccc(-c2cc(-c3ccncc3)c3cncn3c2)c1OC | 89.1µM* | -3.5%[70.6 µM] | ? | i | -11.8%[88.5 µM]
CN(C)CCNC(=O)c1nc2nc(-c3ccccc3)c(-c3cccc(CO)c3)cc2n1C | ? | -0.6%[70.6 µM] | ? | i | i
C#CCN(C)C(=O)[C@@H](C)C1CC[C@@]2(C)Cc3sc(NCCCC)nc3[C@@H](C)[C@@H]2[C@H]1O (some centres not stated) | ? | -20.1%[70.6 µM] | ? | 17.8µM* | ?
COc1ccc(Nc2ccc3c(n2)CN(Cc2ccc(C(F)(F)F)cc2)C(=O)CO3)cn1 | ? | -22.2% | ? | i | -9.0%
O=C(CSc1ccccn1)NC1CC(=O)N(C2Cc3ccccc3C2)C1 (configuration not stated) | 3.6% | -6.3% | -2.7% | i | ?
CC(=O)N1CCN(C(=O)c2nc3cccnc3n(CCc3ccccc3)c2=O)CC1 | 3.5% | nt | -0.3% | nt | -4.9%
COCCNC(=O)[C@H]1C[C@H](Oc2ccccc2)CN1C(C)=O | -1.4% | -14.7% | -29.7% | i | -19.1%
CC(C)c1cccc(NC(=O)CN2C(=O)NC(c3ccccc3Cl)C3=C2COC3=O)c1 (configuration not stated) | 39.8µM* | -22.7% | ? | ? | i
COc1cccc2c1C(=O)c1c(O)c3c(c(O)c1C2=O)C[C@@](O)(C(=O)CO)C[C@@H]3O[C@H]1C[C@H](N)[C@H](OC2CCCCO2)[C@H](C)O1 (some centres not stated) | nt | nt | nt | nt | 3.06µM*
CC(C)(C)C(=O)NC1CCCN(c2ccnc3ccnn23)C1 (configuration not stated) | -20.1%[172 µM] | nt | -29.8%[138 µM] | nt | -6.2%[88.5 µM]
CC(C)c1nc2c(c(-c3ccc(Cl)cc3)n1)CCN(Cc1ccc(F)cc1)CC2 | 39.8µM* | nt | ? | nt | i
CN(C1CCc2nn(CC3CC3)c(=O)n2CC1)S(=O)(=O)c1cn(C)cn1 (configuration not stated) | -0.2% | 1.7% | -6.9% | i | i
N#Cc1ccc(CN2CCCC3(C2)NC(=O)c2ccccc2O3)cc1 (configuration not stated) | 89.1µM* | ? | ? | i | 2.6%[88.5 µM]
COc1ccc(-n2nc(C3CCCN(C(=O)Nc4ccccc4)C3)[nH]c2=O)cc1 (configuration not stated) | ? | 0.0% | -18.7% | i | ?
CCCN1CCN(C(=O)c2c(C)sc3ccn(CC(C)C)c(=O)c23)CC1 | -1.1% | 2.6% | i | i | i
COc1cccc(CN2Cc3nc(-c4cccc(O)c4)ccc3OCC2=O)c1 | 100µM* | -21.7%[70.6 µM] | ? | i | -8.9%[88.5 µM]
O=C(Nc1cccc(C(F)(F)F)c1)c1cnc2c(c1)N(C(=O)Cc1cccc(C(F)(F)F)c1)CCC2 | 25.1µM* | -23.7% | ? | i | ?
O=[S+]([O-])(NC1CCN(Cc2cccc(-c3cccs3)c2)CC1)c1cccc(C(F)(F)F)c1 | ? | nt | 8.91µM* | nt | -15.7%
SMILES | HEK cytotox | hNpr1 antagonist | 3T3 cytotox | Luciferase inh | GPT2 inhibitor
CCN1c2cc(C(=O)N3CCN(c4ccc(F)cc4)CC3)ccc2C(=O)N2CCCCC21 (configuration not stated) | 44.7µM* | 7.2% | -22.5% | i | -8.4%
O=C(Cc1cccc(Cl)c1)N1CCCC(c2nn(-c3ccccc3)c(=O)[nH]2)C1 (configuration not stated) | 44.7µM* | 1.8% | ? | i | i
COCCNC(=O)[C@@H]1C[C@H](Oc2ccccc2)CN1C(=O)c1cnccc1C | 1.6% | 6.5% | -4.3% | i | -8.7%
CC(=O)NC1(C)CN(Cc2ccc(-c3cccc(F)c3)s2)C1 | ? | -2.3%[70.6 µM] | ? | ? | i
COc1ccc(CCC(=O)N2CCC3(CC2)CCC(O)(CN(C)C)CC3)cc1 | 0.0% | 2.9% | 2.9% | i | i
COc1ccc(OCC2(C)COc3ccc(C(=O)NCCc4ccccc4)cc3N2)cc1 (configuration not stated) | ? | -18.7%[70.6 µM] | ? | i | 0.4%[88.5 µM]
COc1ccc(-n2cc(CN3CCN(C)C(C)C3)c(-c3cccc(F)c3)n2)cc1 (configuration not stated) | 35.5µM* | -4.4% | 31.6µM* | ? | 1.0%
O=C1N(CC2CC2)CCOC12CCN(Cc1ccc(F)c(Cl)c1)CC2 | ? | -13.3%[70.6 µM] | -28.7%[138 µM] | i | 1.6%[88.5 µM]
CC1(C(=O)NCC2CC2)CCCc2cnc(NCc3ccccc3)nc21 (configuration not stated) | ? | -24.2%[70.6 µM] | ? | i | -15.5%[88.5 µM]
Cc1c(F)cccc1NC(=O)N1C[C@@H](F)C[C@H]1C(=O)N1CCOCC1 | 6.6% | -9.7% | -3.4% | i | i
COc1ccc(NC(=O)N2CCCC(Cn3cnc4cccnc43)C2)c(C)c1 (configuration not stated) | -17.0% | -1.8% | -3.5% | i | ?
O=c1n(-c2ccc(F)cc2F)nc2n1CCN(Cc1ccc(F)cc1)C2 | 50.1µM* | 18.9% | ? | i | i
O=C(c1cc(Cl)ccc1Cl)N1CCN(c2cc(-c3cccs3)[nH]n2)CC1 | 44.7µM* | ? | ? | i | i
Cc1ccc(C(=O)NC2CCN(Cc3cccc(-c4cccc(C)c4)c3)CC2)cc1 | 39.8µM* | nt | 31.6µM* | nt | i
COc1ccc(OC)c(NC(=O)CN2C(=O)NC3(CCS(=O)(=O)CC3)C2=O)c1 | -2.5% | 3.2% | i | i | i
Cc1ccc(NC(=O)N2CCC(OC3CCN(S(C)(=O)=O)CC3)CC2)cc1Cl | ? | ? | ? | i | i
Cc1ccc(CNC(=O)C2Cn3cccc3C(=O)N2C)o1 (configuration not stated) | i | -0.5% | -3.5% | i | -1.1%
COc1ccc(CN2CCNc3cnc(OCc4cccnc4)cc3C2)cc1 | ? | ? | -23.5%[138 µM] | i | i
